Assay outcomes as filed in PubChem BioAssay.
AMA1-RON2 inh: AMA1-RON2 (P. falciparum) interaction inhibition; AlphaScreen AMA1-biotinylated RON2 peptide binding; AID 720542; Potency, µM (titrated, usually from 58.2 µM), hits mostly inhibitors; 0.2% of 360,000 active; also: nearly all actives have a fitted effect of over 45% in size
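AMA1 (3D7) with his tag at 25 nM final met compounds first, then biotinylated RON2 peptide at 25 nM; detection used donor plus acceptor beads, 10 µg/mL apiece, read by AlphaScreen after 30 min at room temperature.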
Pf growth 96h: P. falciparum growth inhibition at 96 hours | P. falciparum luciferase reporter growth, 96 h | 6.9% of 320,000 active | AID 504834 | Potency, µM (highest dose often 28.7 µM), usual class: inhibitors
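Two-generation exposure (96 h) targets delayed-death phenotype. Reporter parasites carrying integrated firefly luciferase, in red cells at 2% hematocrit and 0.05% parasitemia final, kept at 37 C, 5% CO2; luminescence loss indicates inhibition.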
Vaccinia Venus: vaccinia inhibition (Venus reporter); Vaccinia virus Venus reporter expression, fluorescence; Potency, µM (top dose mostly 36.5 µM), actives largely listed as inhibitors; 0.46% of 330,000 active; calls by dose curve; tested in A549 cells; also: nearly all actives have a fitted effect of over 30% in size
VACV mCherry inh: vaccinia inhibition (mCherry reporter); AID 720579; Potency, µM (series often up to 36.5 µM), hits mostly inhibitors; 0.63% of 310,000 active; Vaccinia virus mCherry reporter infection, fluorescence; calls by dose curve; tested in A549 cells; also: nearly all actives have a fitted effect of over 35% in size
Pf growth 48h: P. falciparum growth inhibition at 48 hours (one generation); P. falciparum luciferase growth in erythrocytes, 48 h; Potency, µM (top dose mostly 28.7 µM), hits mostly inhibitors; 5.9% of 310,000 active
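Erythrocytes infected with P. falciparum carrying an integrated firefly luciferase reporter (2% hematocrit, 0.1% parasitemia final) were exposed to compounds in RPMI 1640 with 0.5% Albumax at 37 C, 5% CO2. Growth inhibition was scored as reduced luminescence.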
Of the large screens only hits and unclear results are named; the others gave an inactive call. A selection: hits, their analogues and other compounds. The true share with any hit is near 8.7%. Unless noted, calls follow the shape of the dose curve; as a rule, active = well fitted curve in the direction sought with a large enough effect; inconclusive = small, poorly fitted or top-dose-only effect, or another doubt; inactive = no such curve, though single readings can be large; an effect the other way counts as inactive or inconclusive.

COc1ccc(N(C(=O)c2cccc(C)c2)S(=O)(=O)c2ccc3c(c2)n(C)c(=O)n3C)cc1	none (no result: AMA1-RON2 inh, Pf growth 96h, Pf growth 48h)
C(=C/c1ccnc2nc(SC/C=C/c3ccccc3)nn12)/c1ccccc1	Pf growth 96h 15µM, Pf growth 48h inconclusive (no result: Vaccinia Venus, VACV mCherry inh)
c1ccc2c(C3=NNC(=NC4CCCCC4)SC3)c[nH]c2c1	Pf growth 96h 14.7µM, Pf growth 48h inconclusive (no result: Vaccinia Venus, VACV mCherry inh)
CCOC(=O)c1cc(-c2ccccc2)sc1NC(=O)C(C)Sc1nnc(C)s1 (stereo not given)	Pf growth 96h inconclusive, Pf growth 48h 13.1µM
CCN(CC)S(=O)(=O)c1cccc(C(=O)NC(C(=O)NCCc2ccccn2)C(C)C)c1 (stereo not given)	none (no result: Pf growth 96h, Pf growth 48h)
COc1ccc(C(=O)C2CCCN(Cc3cc(Cl)ccc3O)C2)c(OC)c1 (stereo not given)	Pf growth 48h inconclusive
Cc1ccc(C(=O)NCCc2nnc3ccc(SCC(=O)NCc4ccc(F)cc4)nn23)cc1	Pf growth 96h 9.28µM (no result: Vaccinia Venus, VACV mCherry inh)
CN(C)c1ccc(CC(=O)N2CCCC(c3cc(C(=O)Nc4ccc(C(C)(C)C)cc4)no3)C2)cc1 (stereo not given)	AMA1-RON2 inh 12.6µM, Vaccinia Venus inconclusive (no result: Pf growth 96h, Pf growth 48h)
O=C(CSc1nnc(Cc2cccs2)n1CCc1ccccc1)N1CCCc2ccccc21	Pf growth 48h 9.3µM (no result: Pf growth 96h, Vaccinia Venus, VACV mCherry inh)
Cc1ccc(-n2nc(C)c3c(C)cc(=O)n(CC(=O)Nc4cc(Cl)ccc4C)c32)cc1	none (no result: AMA1-RON2 inh, Pf growth 96h, Pf growth 48h)
Cc1ccnc(NC(c2ccccc2)c2ccc3cccnc3c2O)c1 (stereo not given)	Vaccinia Venus inconclusive, VACV mCherry inh inconclusive (no result: Pf growth 96h, Pf growth 48h)
COc1ccc(N2C(=O)CSC23C(=O)N(CC(=O)NC2CCCC2)c2ccccc23)cc1 (stereo not given)	Pf growth 96h 8.3µM (no result: Vaccinia Venus, VACV mCherry inh)
CC(C)(C)OC(=O)N1CCC[C@H]1c1nnc(SC/C=C/c2ccccc2)o1	Pf growth 96h inconclusive, Vaccinia Venus inconclusive, Pf growth 48h 10.4µM (no result: VACV mCherry inh)
C=CCN(CC=C)CC(O)Cn1c2ccccc2c2ccccc21 (stereo not given)	Pf growth 96h inconclusive, Vaccinia Venus inconclusive, VACV mCherry inh inconclusive, Pf growth 48h 5.9µM
Cc1ccc(NC(=O)c2nc(S(C)(=O)=O)ncc2N(Cc2ccccc2)Cc2ccco2)c(C)c1	none (no result: AMA1-RON2 inh, Pf growth 96h, Pf growth 48h)
Cc1ccc(-c2cc(C(=O)Nc3nccs3)c3ccccc3n2)c(C)c1	Pf growth 96h 1.31µM, Pf growth 48h inconclusive
Cc1ccc(CN(C(=O)c2ccccc2F)c2ccccn2)o1	none (no result: AMA1-RON2 inh, Pf growth 96h, Pf growth 48h)
Oc1cccc(C(O)CNCc2ccc(-c3ccccc3)cc2)c1 (stereo not given)	none
COc1ccc(S(=O)(=O)N(CC(=O)Nc2ccc(S(=O)(=O)N3CCOCC3)cc2)Cc2ccc(F)cc2)cc1	Pf growth 96h inconclusive, Pf growth 48h 15µM
CCOC(=O)c1c(NC(=O)CN2CCCc3ccccc32)sc(C)c1C	Pf growth 96h inconclusive, Pf growth 48h inconclusive
CCC(C)NC(=O)CCC(=O)N1Cc2ccccc2Oc2ncccc21 (stereo not given)	none (no result: AMA1-RON2 inh, Pf growth 96h, Pf growth 48h)
CC(=O)N1CCN(C(=O)c2ccc(-n3c(C)ccc3C)cc2)CC1	Pf growth 96h inconclusive, Pf growth 48h inconclusive
CCOc1ccc(OCC)c(S(=O)(=O)n2ccnc2C)c1	Pf growth 96h inconclusive
Cn1cc(CNCC2CCCO2)c(-c2ccc(Oc3ccccc3)cc2)n1 (stereo not given)	Pf growth 48h inconclusive
CN1CCc2[nH]c3ccc(Cl)cc3c2C1	none (no result: AMA1-RON2 inh, Pf growth 96h, Pf growth 48h)
CCCc1cc(=O)[nH]c2nnc(SCCC(C)C)n12	none (no result: AMA1-RON2 inh, Pf growth 96h, Pf growth 48h)
O=c1c2oc3ccccc3c2n(Cc2ccccc2Cl)c(=O)n1Cc1ccc2c(c1)OCO2	none (no result: AMA1-RON2 inh, Pf growth 96h, Pf growth 48h)
Cc1ccccc1-n1nc(C)c2c(C(=O)NN)cc(-c3ccncc3)nc21	Pf growth 96h inconclusive
Cc1ccc(C(=O)Nc2ccccc2C(=O)N2CCCCC2C)cc1 (stereo not given)	Pf growth 96h 11.7µM
Cc1ccc(CNc2nc(CN3CCNC(=O)C3)nc3ccccc23)o1	none (no result: AMA1-RON2 inh, Pf growth 96h, Pf growth 48h)
O=C(O)c1cccnc1C(=O)N1CCc2c([nH]c3ccccc23)C1C(F)(F)F (stereo not given)	none
Cc1nc(NCc2c(F)cccc2F)sc1-c1ccn(CCN2CCOCC2)n1	none (no result: AMA1-RON2 inh, Pf growth 96h, Pf growth 48h)
Cc1ccc(-c2cc([C@H]3[C@H]4C=CC[C@@H](C)[C@@H]4C(=O)N3Cc3ccccc3)ccc2F)cc1	Pf growth 96h inconclusive, Pf growth 48h 10µM
Cn1cc(CNCc2cnc3ccccn23)c(-c2ccc(Oc3ccccc3)cc2)n1	AMA1-RON2 inh 28µM, VACV mCherry inh inconclusive, Pf growth 48h inconclusive
Cc1cc(NC(=O)CCC(=O)N(c2cccc(F)c2)C(C(=O)NC2CCCC2)c2ccccc2)no1 (stereo not given)	Pf growth 96h inconclusive, Pf growth 48h inconclusive
CCc1ccccc1NC(=O)CSc1nnc(COc2ccccc2Cl)o1	none (no result: AMA1-RON2 inh, Pf growth 96h, Pf growth 48h)
COCCOc1cc(NC(=O)c2cccc(OC)c2)c(Cl)cc1Cl	Pf growth 96h inconclusive, Pf growth 48h 12µM
COc1cc(NC(=O)C2CCCO2)c(OC)cc1Cl (stereo not given)	none (no result: VACV mCherry inh)
CC(C)[C@@]1(NC(=O)[C@@H]2C[C@@H]3c4cccc5[nH]cc(c45)C[C@H]3N(C)C2)O[C@@]2(O)[C@@H]3CCCN3C(=O)[C@H](Cc3ccccc3)N2C1=O	Pf growth 96h 1.9µM, Pf growth 48h 1.9µM
